In PubChem BioAssay:

Target: Concanavalin-A (Canavalia ensiformis) (UniProt P02866)
Experiment: compounds binding concanavalin A lectin – biochemical, small-molecule microarray, Alexa647 label, 635 nm, artefact control for SMM control protein annotation, primary screen (AID 1127);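 note: z combines 667 nm emission intensity with signal-to-noise across three replicate slides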
Details: ConA-A647 binding fluorescence, higher = more signal

Chain of Concanavalin-A (Canavalia ensiformis) (P02866 whole entry, looked up): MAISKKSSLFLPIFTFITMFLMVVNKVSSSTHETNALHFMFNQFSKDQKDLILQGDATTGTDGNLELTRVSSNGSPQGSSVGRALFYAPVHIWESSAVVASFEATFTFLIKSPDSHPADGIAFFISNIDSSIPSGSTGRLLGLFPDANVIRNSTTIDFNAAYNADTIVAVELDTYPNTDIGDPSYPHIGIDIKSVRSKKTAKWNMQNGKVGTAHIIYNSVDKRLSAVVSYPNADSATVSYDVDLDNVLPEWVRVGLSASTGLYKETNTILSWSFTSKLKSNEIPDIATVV

| Compound | composite z-score |
| --- | --- |
| COC(=O)C[C@H]1O[C@@H](CCc2ccccc2)[C@@H](C)[C@@H]1[Si](C)(C)c1ccc(OC)cc1 | -0.615 |
| CC(=CC1CCCCC1)[C@@H](NC(=O)c1cccnc1)c1ccc(-c2ccccc2)cc1 | 0.132 |
| [N-]=[N+]=Nc1ccccc1C[C@]1(C(=O)NCC(O)CO)N=C(c2ccc(OCCCO)cc2)O[C@H]1c1ccccc1 (stereo not given in full) | 0.197 |
| COCC(=C=CC[C@H](O)c1cccc(OCCO)c1)CCO | -0.042 |
| COC(=O)[C@H](Cc1ccccc1)N[C@H](/C=C/C1CC1)[C@@H](O)Cc1ccccc1 | -0.811 |
| C=CCOC(=O)[C@H]1[C@@H]2C(=O)O[C@@H](c3ccccc3)[C@@H](c3ccccc3)N2[C@@H](c2ccc(OCCOC(=O)[C@@H]3C[C@@H]4C(=O)N5CCC[C@H]5C(=O)N4[C@@H]3c3cccc(OCCO)c3)cc2)[C@]12C(=O)Nc1ccc(I)cc12 | 1.14 |
| COCC(=C=CC[C@@H](O)c1ccc(OCCO)cc1)C[C@@H](O)c1ccccn1 | 0.403 |
| COc1ccc([Si](C)(C)[C@@H]2[C@@H](CCO)O[C@]3(C(=O)N(Cc4cccc(N5CCOC5=O)c4)c4ccccc43)[C@H]2C)cc1 | 1.12 |
| [N-]=[N+]=Nc1ccccc1[C@H]1OC(c2ccc(OCCCO)cc2)=N[C@@]1(Cc1ccccc1)C(=O)N1CCOCC1 | 1.14 |
| CN1C(=O)C2C=CC(C(O)C=Cc3ccc([N+](=O)[O-])cc3)N(Nc3ccccc3)C2C1=O (stereo not given) | 0.988 |
| C#CCOc1ccc(C[C@@H](C(=O)OC)N(CC#C)[C@@H](/C=C/C2CC2)[C@H](O)Cc2ccccc2)cc1 | -0.557 |
| O=C(NCc1ccccc1)[C@@H]1c2ccccc2C(=O)N(C2Cc3ccccc3C2)[C@H]1c1ccc(CO)cc1 | 0.899 |
| COC(=O)c1c2oc(c1C(=O)OC)C(=O)NC1(CCCCC1)c1cn(nn1)C[C@H](Cc1ccccc1)NC(=O)N[C@H](CO)CC2 | 0.91 |
| CCCCCCc1nc(-c2ccc(-c3ccc(Cl)c(Cl)c3)o2)cc2c1[Si](C(C)C)(C(C)C)O[C@H]2c1ccccc1 | -0.131 |
| COCCOC(=O)N1C(=O)[C@@]2(c3cc(C#CC4(O)CCCCCC4)ccc31)[C@H](C(=O)Nc1nc3ccccc3s1)[C@H]1C(=O)O[C@H](c3ccccc3)[C@H](c3ccccc3)N1[C@@H]2c1ccc(OCCO)cc1 | 1.1 |
| COC(=O)[C@@]1(Cc2ccc(OC)cc2)[C@H]2c3cc(C(=O)N4CCCC4)n(CCCNc4ncc(C(F)(F)F)cc4Cl)c3C[C@H]2CN1C(=O)c1ccccc1 | 0.878 |
| COC(=O)[C@@]1(Cc2ccc(OC)cc2)[C@H]2c3cc(C(=O)N4CCCC4)n(CCc4ccc(O)c(O)c4)c3C[C@H]2CN1C(=O)c1ccccc1 | 0.0245 |
| Cc1c(NC(=O)/C(C#N)=C/c2cccc([N+](=O)[O-])c2)c(=O)n(-c2ccccc2)n1C | 0.456 |

| Compound | composite z-score |
| --- | --- |
| C[N+](C)(C)CCCC[C@@H]1NC(=O)[C@@H]2C[C@H](C(=O)NCCCCCCNC(=O)CS)[C@H](c3ccc(O)cc3)N2C1=O | 0.871 |
| COC(=O)[C@@]1(Cc2ccccc2)[C@H]2c3cc(C(=O)N4CCCC4)n(Cc4ccc(O)c(OC)c4)c3C[C@H]2CN1C(=O)c1ccccc1 | 0.284 |
| O=C1O[C@@H](c2ccccc2)[C@@H](c2ccccc2)N2[C@@H](c3ccccc3OCCO)[C@]3(C(=O)Nc4ccccc43)[C@@H](C(=O)O)[C@H]12 | 1.13 |
| CCCNC(=O)[C@@H]1c2ccccc2C(=O)N(Cc2ccccc2OC)[C@H]1c1ccc(CO)cc1 | 0.748 |
| CC[C@@H]1C=C(C(=O)O)[C@H](c2ccc(C)cc2)N1S(=O)(=O)c1ccc(C)cc1 | 0.759 |
| O=C1O[C@H](c2ccccc2)[C@H](c2ccccc2)N2[C@H]1[C@@H](C(=O)NC[C@H](O)c1ccccc1)[C@]1(C(=O)Nc3ccccc31)[C@H]2c1ccc(O)cc1 | 1.01 |
| Cc1ccc(S[C@]2(C(=O)NCC(C)C)CC(=O)N(Cc3cc(C(F)(F)F)cc(C(F)(F)F)c3)[C@@H]2c2ccc(CO)cc2)cc1 | -0.512 |
| COCCOC(=O)N1C(=O)[C@@]2(c3cc(C#CC4=CCCCC4)ccc31)[C@H](c1ccc(OCCO)cc1)N1[C@H](c3ccccc3)[C@H](c3ccccc3)OC(=O)[C@H]1[C@@H]2C(=O)N1CCc2cc(OC)c(OC)cc2C1 | 0.922 |
| COc1ccccc1CN1C(=O)c2ccccc2[C@@H](C(=O)NCc2ccccc2)[C@@H]1c1ccc(CO)cc1 | 0.305 |
| COCCOC(=O)N1C(=O)[C@@]2(c3ccccc31)[C@H](C(N)=O)[C@H]1C(=O)O[C@H](c3ccccc3)[C@H](c3ccccc3)N1[C@@H]2c1ccc(O)cc1 | 0.237 |
| C=C(/C(=C/C[C@H](OC(C)=O)c1ccc(OCCO)cc1)c1cc(C(=O)OC)ccc1OC)C(C)C | 0.883 |
| COCCCNC(=O)[C@@]1(Sc2ccc(C)cc2)CC(=O)N(Cc2ccccc2Cl)[C@@H]1c1ccc(CO)cc1 | 0.629 |
| O=C(O)[C@H](Cc1ccccc1)n1cc(-c2ccccc2)nn1 | 0.362 |
| CC(C)[Si](C#CCCCC#N)(Oc1ccccc1Br)C(C)C | 0.912 |
| C=CC1c2cc(O)c(OC)cc2CCN1Cc1cccc(OC(F)(F)F)c1 (stereo not given) | 0.462 |
| O=C1OCCC=C[C@H]2OC34C=CCN(Cn5nnc6ccccc65)C(=O)[C@H]3N(CCO)C(=O)[C@@H]4C12 (stereo not given in full) | -1.75 |
| CC(C)[Si](C#C[Si](C(C)C)(C(C)C)C(C)C)(O[C@H](C)c1cn(Cc2ccccc2)nn1)C(C)C | 0.598 |
